Among all 200,000 compounds or so, about 720 (0.36%) were called active. Inconclusive results (about 8%) are left out. The call rests on the fitted dose curve; in most records, active means well fitted activation curve with a large enough effect; inconclusive means small, poorly fitted or top-dose-only effect, or effect the other way, or another doubt; inactive means flat fitted curve, though single readings scatter. Some of the results follow.
Potency means the concentration at half of the fitted maximal effect.

The target of this test is Lysosomal alpha-glucosidase (Homo sapiens) (UniProt P10253). Briefly: qHTS Assay for Activators of Human alpha-Glucosidase as a Potential Chaperone Treatment of Pompe Disease. Further: nearly all actives have a fitted effect of over 80% in size. The note with it: purified enzyme, 4-MU-alpha-glucoside fluorescence, 20 min; series mostly up to 76.9 µM. The essentials:
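Compounds titrated up to 77 uM against 4 nM enzyme and 400 uM methylumbelliferyl substrate at room temperature, 20 min, pH 5.0. Basic stop, then 4-methylumbelliferone fluorescence (365/440 nm) normalized to no-enzyme and enzyme controls; Hill-equation AC50.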
Consider `COC(=O)c1ccc2nc(Nc3nc4ccc(F)cc4s3)sc2c1`, for which the Potency is 12.6 µM (active). Next, `N#Cc1c(-c2ccco2)cc(-c2ccccn2)nc1N`: 28.2 µM (active); `COC(=O)C1=CN(Cc2cccs2)C=C(C(=O)OC)C1c1ccc(OC)cc1OC`: 35.5 µM (active); `Cn1c(C(=O)N2COCC2(C)C)cc2c(=O)n3ccccc3nc21`: 35.5 µM (active). As to `Cc1cc(=O)oc2cc(NS(=O)(=O)c3ccc(F)cc3)ccc12`, the Potency is 35.5 µM (active). Next, `COCCn1c(=O)[nH]c2cc(C(=O)NCc3cccnc3)ccc2c1=O`: 35.5 µM (active); `O=C(Nc1ccc(-c2nc3ccccc3[nH]2)cc1)c1cccc(N2C(=O)CCC2=O)c1`: 35.5 µM (active); `COc1cccc(C(=O)Nc2cc(-c3cn4cccnc4n3)ccc2C)c1`: 35.5 µM (active). Next, `COc1ccc2nc(N3CCOCC3)cc(C)c2c1`: 39.8 µM (active); `CCC(=O)Nc1c(S(=O)(=O)c2ccccc2)c2nc3ccccc3nc2n1Cc1ccccc1`: 39.8 µM (active). Next, `CCCc1cc(=O)oc2c(CN3CCN(C)CC3)c(O)c(Cl)cc12`: 35.5 µM (active).

Regarding `CCOC(=O)c1cc2ccc(OC)cc2oc1=O`, the Potency is 31.6 µM (active). Next, `O=C(O)C1C2C=CC(O2)C1C(=O)NCCCn1ccnc1` (stereo not drawn): 20 µM (active); `NC(=O)c1cc2ccc(O)cc2oc1=NCc1ccccc1`: 35.5 µM (active); `COC(=O)CNC(=O)COC(=O)c1cc(Cl)cc(Cl)c1N`: 39.8 µM (active). Consider `COCCn1c(N)c(C(=O)OCc2ccccc2)c2nc3ccccc3nc21`, for which the Potency is 31.6 µM (active).

Consider `CCOC(=O)c1oc2ccccc2c1NC(=O)COc1ccc(F)cc1`, for which the Potency was 35.5 µM (active).

On to `N#Cc1c(NC2CCCCC2)nc(-c2ccco2)c2c1CCCC2`, for which the Potency is 35.5 µM (active). Next, `Cc1ccc(-c2cc(-c3ccccc3Cl)c(C#N)c(N)n2)o1`: 28.2 µM (active). Next, `CCOCCCn1c(=NC(C)=O)c(C(=O)OCC)cc2c(=O)n3ccccc3nc21`: 39.8 µM (active). The result for `Cc1cccc(C2=NN(c3ccc(Br)cc3)[C@@H](C(=O)N3CCOC3=O)[C@@H]2c2ccc(F)cc2)c1` reads 31.6 µM (active); that for `CCN1CCN(C(=O)c2cc3c(=O)n4ccccc4nc3n2Cc2ccccc2)CC1`, 31.6 µM (active); that for `CSc1nnc(-c2cccn(Cc3ccccc3)c2=O)o1`, 35.5 µM (active). Regarding `COc1cccc(-c2ccc(C#N)c(OC(=O)c3ccc(Cl)cc3)n2)c1`, the Potency is 35.5 µM (active). The result for `CCOC(=O)c1sc(-c2ccc(OC)cc2)cc1NC(C)=O` reads 28.2 µM (active); that for `CCCCc1c(C)c(C#N)c2[nH]c3ccccc3n2c1=O`, 22.4 µM (active). The result for `CCC(C)NC(=O)CCC(=O)Nc1ccc2nc(N3CC(C)CC(C)C3)cc(C)c2c1` (stereo not drawn) reads 31.6 µM (active); that for `COc1ccccc1C1CC(c2ccco2)=NN1c1ccccc1` (stereo not drawn), 31.6 µM (active). The result for `CCOc1cc(C2C3=C(CCCC3=O)N(CCC(=O)O)C3=C2C(=O)CCC3)ccc1OS(=O)(=O)c1ccc(C)cc1` reads 35.5 µM (active); that for `C=CCn1c(N)c(C(=O)OC(C)CC)c2nc3ccccc3nc21` (stereo not drawn), 31.6 µM (active). For the compound `CCCCc1cc(=O)oc2c(CN3CCCC3)c(O)c(Cl)cc12`, the Potency was 31.6 µM (active). Regarding `CCC(=O)Oc1ccc2c(c1)OC1(OC(C)=O)OC(C)CC1=C2C` (stereo not drawn), the Potency is 5.62 µM (active). The result for `c1ccc(CCNc2ccnc3cc4ccccc4cc23)cc1` reads 22.4 µM (active); that for `COC(=O)Cc1c(C)c2ccc(OC(=O)c3ccco3)cc2oc1=O`, 35.5 µM (active). The result for `C=CCN(c1ccccc1)S(=O)(=O)c1cccc(C(=O)Oc2ccc3c(C)cc(=O)oc3c2)c1` reads 35.5 µM (active). For the compound `CN(C)c1oc(-c2cccs2)nc1C#N`, the Potency was 39.8 µM (active). The result for `CCOP(=O)(OCC)c1nc(/C=C/c2ccccc2)oc1NCc1ccc(OC)cc1` reads 35.5 µM (active); that for `COc1ccc(/C=C/c2nnc(NC(=O)COc3cccc(C)c3)s2)cc1`, 31.6 µM (active); that for `CCn1cc(-c2ccnc3cc(C(=O)O)nn23)c(C)n1`, 39.8 µM (active). Consider `CCCn1nc(C(=O)Oc2ccc3c(C)cc(=O)oc3c2)c2ccccc2c1=O`, for which the Potency was 35.5 µM (active). The result for `Cc1cc2c(C)cc(=O)oc2c2c1NCCC2` reads 35.5 µM (active); that for `Cc1cc(C)[n+](-c2ccc(C(C)C)cc2)c2[nH]c(=O)[nH]c(=O)c12`, 35.5 µM (active); that for `CN(C)Cc1c(O)c(Cl)cc2c3c(c(=O)oc12)CCCC3`, 35.5 µM (active).

For the compound `Cc1c(OC(=O)CNC(=O)OC(C)(C)C)ccc2c3c(c(=O)oc12)CCC3`, the Potency is 11.2 µM (active). Next, `Cc1cc(=O)oc2c(CN(CC(C)C)CC(C)C)c(O)ccc12`: 31.6 µM (active).

As for `COCc1cc(=O)n2c([nH]c3ccccc32)c1C#N`, the Potency is 35.5 µM (active).

For the compound `CCOc1ccccc1C1C(C(=O)OC)=CN(C)C=C1C(=O)OC`, the Potency was 35.5 µM (active).

Take `CNc1oc(/C=C/c2ccccc2)nc1C#N`: the Potency was 35.5 µM (active). The result for `CNc1nnc(-c2ccc(N(C)C)cc2)s1` reads 35.5 µM (active); that for `O=C(Cc1cc(=O)oc2cc(O)ccc12)NCC1CCC(C(=O)O)CC1` (stereo not drawn), 35.5 µM (active); that for `COc1cccc2c(=O)c3c(cnn3C)n(C)c12`, 31.6 µM (active).

In the case of `CC(C)(C)OC(=O)c1c(N)n(CCCN2CCCC2=O)c2nc3ccccc3nc12`, the Potency was 31.6 µM (active). Next, `Cc1cc(N2CCC(C)CC2)nc2ccc(N3C(=O)CCC3=O)cc12`: 31.6 µM (active). Next, `N#Cc1c(-c2cccc(Br)c2)cc(-c2ccco2)[nH]c1=O`: 39.8 µM (active); `CCCc1cc(=O)[nH]c(SCC(=O)c2cc(C)n(CCC)c2C)n1`: 39.8 µM (active). Next, `Nc1c(C(O)(C(F)(F)F)C(F)(F)F)ccc2ccccc12`: 35.5 µM (active); `O=C1NC(c2ccco2)Nc2sc3c(c21)CCN(Cc1ccccc1)C3` (stereo not drawn): 35.5 µM (active); `Cc1cc(C)n(-c2nc3ccccc3[nH]c2=O)n1`: 39.8 µM (active). Regarding `COc1cc(OC)c(-c2nc3ccccc3s2)cc1OC`, the Potency was 35.5 µM (active). The result for `Nc1cccc2nc3ccccc3cc12` reads 28.2 µM (active).

For `COC(=O)Cc1c(C)c2ccc(OC(=O)c3ccccc3)cc2oc1=O`, the Potency was 35.5 µM (active). Consider `O=C(c1cc2c(=O)n3ccccc3nc2s1)N1CCc2ccccc2C1`, for which the Potency is 44.7 µM (active). Next, `CCCCn1c2nc3ccccc3nc2c2c(=O)n(-c3ccccc3)cnc21`: 35.5 µM (active); `Clc1ccc(/C=C/c2nc3ccccc3[nH]2)c(Cl)c1`: 35.5 µM (active); `Cc1ccc2sc(-c3ccc(NC(=O)/C=C\C(=O)O)cc3)nc2c1`: 39.8 µM (active). The result for `COCCNC(=O)c1c(N)n(CCCn2ccnc2)c2nc3ccccc3nc12` reads 35.5 µM (active). Next, `Cc1c(C)c2cc(Cl)c(O)c(CN3CCCCC3)c2oc1=O`: 14.1 µM (active). On to `CCOC(=O)C1=C(C)NC2=C(C(=O)CC(C)(C)C2)C1c1cccc(C)n1` (stereo not drawn), for which the Potency is 35.5 µM (active). On to `CC1C2=C(CC(C)(C)CC2=O)NC2=C1C(=O)CC(C)(C)C2`, for which the Potency was 35.5 µM (active). The result for `Cc1c(O)c(CN2CCCCC2)cc2c3c(c(=O)oc12)CCC3` reads 35.5 µM (active). For `CCCCN(C(=O)NC(=O)C1=C(N2CCOCC2)/C(=C/c2ccccc2)CC1)S(C)(=O)=O`, the Potency is 31.6 µM (active). On to `CCCCCn1c(=O)c(-c2nc3ccccc3[nH]2)c(O)c2ccccc21`, for which the Potency is 39.8 µM (active). As to `CCc1cc(=O)n2c([nH]c3ccccc32)c1C#N`, the Potency was 28.2 µM (active). As for `CC1CN(C(=O)c2cc3c(=O)n4ccccc4nc3s2)CC(C)O1` (stereo not drawn), the Potency is 35.5 µM (active).

`CCOP(=O)(OCC)C(NC(=O)c1cccs1)C(F)(F)F` (stereo not drawn): the Potency is 31.6 µM (active). `CC(=O)Oc1ccc2c(C)c(CC(C)O)c(=O)oc2c1` (stereo not drawn): the Potency was 39.8 µM (active). In the case of `COC(=O)Cc1c(C)c2ccc(O)c(CN3CCCC(C)C3)c2oc1=O` (stereo not drawn), the Potency was 35.5 µM (active).

For `CCOC(=O)C1=CN(CC2CCCO2)C=C(C(=O)OCC)C1c1ccccc1C(F)(F)F` (stereo not drawn), the Potency was 35.5 µM (active). Next, `CC(C)OCCCn1c(-c2ccco2)nc2nc3ccccc3nc21`: 35.5 µM (active); `O=c1oc2c(CN3CCN(CCO)CC3)c(O)ccc2cc1-c1ccccn1`: 31.6 µM (active).

As to `O=C(Oc1ccc2c3c(c(=O)oc2c1)CCCC3)c1cccs1`, the Potency is 35.5 µM (active). Next, `CCc1cc2c(CN3CCN(C)CC3)cc(=O)oc2cc1O`: 35.5 µM (active); `N#Cc1c(-c2ccccc2F)cc(-c2cccnc2)nc1N`: 35.5 µM (active); `O=c1oc2c(CN3CCOCC3)c(O)c(Cl)cc2c2c1CCCC2`: 31.6 µM (active).

Consider `Nc1ccc2nc(-c3ccccc3)sc2c1`, for which the Potency is 35.5 µM (active). `Cc1cc(-n2c(=O)c(C#N)cc3c(=O)n4cccc(C)c4nc32)no1`: the Potency was 35.5 µM (active).

In the case of `CN1CCCc2cc(C#N)c(=O)[nH]c21`, the Potency is 39.8 µM (active). The result for `CNc1nc(-c2ccccc2)cc(C)c1S(C)(=O)=O` reads 28.2 µM (active); that for `c1ccn2c(c1)nc1c2nc2ccccn21`, 31.6 µM (active); that for `CCN1C=C(C(=O)OC)C(c2cccc(C)c2)C(C(=O)OC)=C1`, 35.5 µM (active). The result for `CC(=O)Nc1ccc(S(=O)(=O)NCC(=O)OCc2cc(=O)oc3ccc4ccccc4c23)cc1` reads 35.5 µM (active); that for `COC(=O)C1=CN(CC2CCCO2)C=C(C(=O)OC)C1c1cc(OC)c(OC)c(OC)c1` (stereo not drawn), 35.5 µM (active). The result for `Cc1ccc(-n2c(=O)c(C#N)cc3c(=O)n4ccccc4nc32)cc1` reads 25.1 µM (active). For `CCOC(=O)c1cc2c(=O)n3ccccc3nc2n(CCCOC)c1=NC(=O)C(C)(C)C`, the Potency was 35.5 µM (active).

Take `Cc1ccc2cc3c(nc2c1)N(c1ccccc1)CC3`: the Potency is 22.4 µM (active).

In the case of `Nc1nc2nc(-c3ccc(Cl)cc3)cc(C(F)(F)F)n2n1`, the Potency is 31.6 µM (active).

As for `COC(=O)c1nc2nc(-c3cccs3)cc(C(F)(F)F)n2n1`, the Potency is 35.5 µM (active). Next, `Cc1[nH]nc2c1-c1nc3ccccc3nc1C(C)(C)C2`: 28.2 µM (active).
